# Data reported in PubChem BioAssay AID493066 (National Center for Advancing Translational Sciences (NCATS), 2011).
# Results filed as inconclusive are left out. Active and inactive are the calls of the source. Calls follow the shape of the dose curve; as a rule, active = well fitted cell-killing curve with a large enough effect; inconclusive = small, poorly fitted or top-dose-only effect; inactive = flat fitted curve, though single readings scatter.
# Test: HBEC Cell Viability Secondary Assay for qHTS Assay for Epigenetic Modulators
# Conditions: HBEC normal bronchial cells viability, ATP luminescence, 72 h
# Text: NIH Molecular Libraries Screening Centers Network [MLSCN] NIH Chemical Genomics Center [NCGC] MLSCN Grant: 1 X01 MH079860-01 Assay Provider: Elisabeth D. Martinez, University of Texas SW Medical Center NCGC Assay Overview: This secondary assay characterizes selected actives identified in the qHTS of the Locus Derepression (LDR) assay (PubChem AID 1865). The LDR assay detects the derepression of a GFP reporter that is stably integrated in a region of the genome of murine c127i mammary cells that is presumably silenced. Compounds that cause derepression of the locus to express GFP are identified by enumerating GFP positive cells using a laser-scanning microplate cytometer. […] Cell viability was measured using a luminescence-based detection reagent that measures cellular ATP levels.
# NCGC Assay Protocol Summary HBEC cells were seeded at 125 cells/5 uL/well in white, solid bottom, 1536 well plates (Greiner). […] Plates were incubated 72 hours at 37deg C and 5% CO2, then 3.5 uL/well CellTiter-Glo(R) (Promega) detection reagent was added, plates were incubated at ambient temperature for 10 minutes and luminescence was measured by a ViewLux (Perkin Elmer) reader. […] A quantitative high-throughput screen identifies potential epigenetic modulators of gene expression. […] A quantitative high-throughput screen identifies potential epigenetic modulators of gene expression. […]
row,SMILES,Potency
1,COc1ccc(OC)c(N2C(=O)NC(=O)/C(=C\c3ccc([N+](=O)[O-])s3)C2=O)c1,28.1 µM (active)
2,O=C1NC(=O)N(CCc2ccc(F)cc2)C(=O)/C1=C/C=C/c1ccccc1,7.91 µM (active)
